According to PubChem BioAssay (NCI):
This is part of a sample that, as a whole, favours compounds with a hit. Of some 79,000 tested, about 15% had one in any assay. A number with no mark means an inactive call. Active and inactive are the calls of the source. Cut-off read from the data, not from the text of the source: active = growth inhibition above about 70%; inactive = the rest.

Experiments:
[1] = NCI Yeast Anticancer Drug Screen. Data for the rad50 strain (AID 155);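 note: 0% = growth of vehicle-only cultures of the same strain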; conditions: S. cerevisiae rad50 strain growth inhibition; at 50.0 µM; stronger effect = higher value
Method in brief: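 Growth of the mutant yeast was measured after compound exposure and referenced to vehicle-treated cultures.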

[2] = NCI Yeast Anticancer Drug Screen. Data for the mec2-1 strain (AID 157); conditions: S. cerevisiae mec2-1 strain, at 50.0 µM, stronger effect = higher value
Method in brief: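 Using mec2-1 yeast: add compound, measure growth, express inhibition versus vehicle-treated cultures.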

[3] = NCI Yeast Anticancer Drug Screen. Data for the sgs1 mgt1 strain (AID 161);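 note: 0% = growth of cultures given vehicle only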; conditions: S. cerevisiae sgs1 mgt1 strain, at 50.0 µM, stronger effect = higher value
Method in brief: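 Compounds are added to genetically altered yeast, and growth is compared with cultures given vehicle alone to give percent inhibition.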

[4] = NCI Yeast Anticancer Drug Screen. Data for the cln2 rad14 strain (AID 165);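 note: 0% = growth equal to vehicle treated cultures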; conditions: S. cerevisiae cln2 rad14 strain, at 50.0 µM, stronger effect = higher value
Method in brief: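 Yeast strain cln2 rad14, bearing defects in cell cycle control and DNA repair, serves as the test system; values reflect growth inhibition compared with vehicle.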

[5] = NCI Yeast Anticancer Drug Screen. Data for the bub3 strain (AID 167); conditions: S. cerevisiae bub3 mutant strain, at 50.0 µM, stronger effect = higher value
Method in brief: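 Whole-cell yeast assay. The mutant strain was incubated with compounds, and growth inhibition was determined by comparison with vehicle-treated cells.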

[6] = NCI Yeast Anticancer Drug Screen. Data for the mlh1 rad18 strain (AID 175); conditions: S. cerevisiae mlh1 rad18 strain growth inhibition; at 50.0 µM; stronger effect = higher value
Method in brief: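 Steps: expose repair-defective yeast to compound; measure growth; express inhibition against vehicle-treated controls.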

SMILES	growth inhibition [1]	growth inhibition [2]	growth inhibition [3]	growth inhibition [4]	growth inhibition [5]	growth inhibition [6]
COc1ccc(Cl)cc1NC(=O)c1cccc(Cl)c1	18.8%	16.9%	7.8%	10.9%	30.1%	-0.3%
COC(=O)C(Cc1ccc2c(c1)OCO2)(NC(=O)c1ccccc1)P(=O)(OC)OC (configuration not stated)	-30.5%	1.05%	-8.6%	16.8%	-25.1%	-32.5%
O=C(O)Cc1cc(O)c(CC(=O)O)cc1O	-11.9%	-21.9%	-49.4%	-20.4%	-22.4%	-4.1%
CC1CSC(C)C(=O)N1 (configuration not stated)	-11.2%	-3.65%	-5.75%	7.55%	15.8%	2%
CC(=O)N=c1ccc2nc(N)nn(O)c-2c1	9.5%	0.05%	-10.4%	-4.95%	-33.6%	-26.6%
Cc1ccc([N+](=O)[O-])cc1S(=O)(=O)O	24.4%	13.2%	21.8%	11.7%	20%	2.45%
CCOC(=O)N[C@@H]1C(CC(=O)OC)O[C@H]2OC(C)(C)O[C@H]21 (some centres not stated)	18.1%	-7.2%	10.4%	7.4%	-9.55%	6.25%
COC(=O)/C=C(/C(=O)OC)N(O)C(=O)CN1C(=O)c2ccccc2C1=O	-16%	-15.9%	-18.7%	-17.3%	-5.85%	-23.2%
CSc1nc2c(nc(N)n2C2OCC(O)C(O)C2O)c(=O)[nH]1 (configuration not stated)	-19.2%	-5.2%	-12.5%	-15%	-5.65%	-29.2%
COC(CN1C=C(Sc2ccccc2)CC1)OC	49.2%	24.2%	32.3%	13%	27.5%	56.2%
Nc1ccn([C@@H](C=O)C[C@@H](C=O)CO)c(=O)n1	-3.45%	-0.85%	14.8%	19.3%	11.2%	-45.6%
O=C1C2C(C(=O)N1c1ccccc1)C1(c3cccnc3)NC(=O)C2(Cc2cccnc2)c2ccccc21 (configuration not stated)	12.6%	-5.85%	8.95%	19.7%	-1.55%	13.5%
O=C(O)/C=C\C(=O)Nc1ccc(C(=O)NCC(=O)O)cc1	-22.9%	-4.8%	-0.85%	-20.8%	-11.8%	-7.05%
CNc1nc(C(F)(F)F)nc(Cl)c1N	10%	2.5%	13.4%	-7.95%	15.3%	7.4%
Cc1cccc(N=N/C(=N\NC(=O)c2cc(Cl)ccc2O)c2ccc(N(CCC#N)CCC#N)cc2C)c1	13.7%	-1%	19.7%	1.8%	13.8%	-79.6%
CCO/C(Cc1ccc(Cl)cc1)=N/NC(N)=S	39.6%	2%	24.9%	24.1%	21.2%	-15.5%
CC1N=C(c2ccccc2)SC1C (configuration not stated)	-14.2%	-18.4%	-24.9%	-49.4%	-11%	-38.3%
O=c1c(SCc2ccc(Cl)cc2)c(SCc2ccc(Cl)cc2)cnn1-c1ccccc1	-5.7%	-17.2%	19.2%	6.65%	-6.6%	13.1%
Nc1nc(N)nc(SCCO)n1	-25.1%	1.55%	-14.1%	-44.8%	-4.75%	-8.45%
Cc1cc2oc(C)c(S(=O)(=O)NC(=O)Nc3ccc(Cl)cc3)c(=O)c2c(=O)o1	-2.85%	-0.45%	-2.5%	3.55%	12.2%	-2.8%
CCN(CC)S(=O)(=O)c1ccc(S(C)(=O)=O)cc1	-19.8%	-10.9%	-8.05%	-60.1%	8.35%	-14.2%

SMILES	growth inhibition [1]	growth inhibition [2]	growth inhibition [3]	growth inhibition [4]	growth inhibition [5]	growth inhibition [6]
O=C(O)CCNCCO	-3.5%	13.4%	5.1%	-18.6%	20.1%	2.45%
Cc1ccc(C(=O)/C=C/c2ccc3c(c2)OCO3)c(C)c1	39.9%	21.8%	52.6%	-6.7%	47.5%	33.3%
Nc1ccc(CCCCOc2ccccc2)cc1	98.6% (active)	99% (active)	98.5% (active)	98.5% (active)	99% (active)	98.4% (active)
CC1=NN(c2cc(Cl)c(S(=O)(=O)O)cc2Cl)C(=O)C1N=Nc1ccc(S(=O)(=O)O)cc1 (configuration not stated)	-6.3%	-19.8%	-8%	2.05%	-5.8%	-0.9%
CCOC(=O)CCCCCCCCCCCCC1C=CCC1 (configuration not stated)	-19.1%	-41.4%	-3.45%	-28.6%	-49.1%	-21.3%
CC(C)c1ccc(/C=C2/CCCCC2=O)cc1	-2.55%	-15%	-10.5%	-68.8%	-16.4%	-24.9%
Cc1ccc(N(C)S(=O)(=O)c2ccc([N+](=O)[O-])cc2)cc1	8.4%	-2.65%	29.1%	21.1%	42.1%	26.2%
C[C@@]12CCC(=O)C=C1CC[C@H]1C2C(=O)C[C@]2(C)C1CC[C@@]2(O)C(=O)COC(=O)CCC(=O)O (some centres not stated)	0.1%	10.3%	-19.8%	4.45%	6.95%	0.25%
Cc1cc2oc3c(c2c(=O)[nH]1)C(=O)c1ccccc1C3=O	-6.55%	-1.3%	-8%	-17.4%	-21.8%	-5.85%
COc1cccc([B-]23OCC[N+]2(CNC(=O)c2ccccc2O)CCO3)c1 (configuration not stated)	29.6%	2.95%	12.9%	6.75%	-3.25%	19.4%
O=C(/C=C/c1ccccc1Cl)c1ccccc1[N+](=O)[O-]	96% (active)	97.5% (active)	97.7% (active)	94.7% (active)	96.5% (active)	95.7% (active)
c1ccc(B2OCC(C3OB(c4ccccc4)OC4COB(c5ccccc5)OC43)O2)cc1 (configuration not stated)	32.5%	-2.45%	-1.2%	-30.9%	-23.2%	23.6%
CC(=O)N/N=C(\N)c1nc2c(n3nc(C)nc13)CCCC2	-17.6%	-19%	-1.2%	-18.4%	-5.05%	5.5%
COc1n[nH]c(N)n1	8.3%	12.8%	3.8%	22.8%	25.6%	20.2%
O=S1(=O)C(c2ccc(F)cc2)=C(O)c2cc3ccccc3nc21	29.2%	30.9%	27%	21.4%	-8.85%	23.2%
CCN(CC)CCn1c2c3ccccc3ccc2c2oc(=O)c3ccccc3c21	-13.8%	6.6%	-14.1%	19.4%	-7.5%	7.8%
CC(C)COC1CN=NN1/C=C1\CCOC1=O (configuration not stated)	-4.2%	10.4%	14.3%	-6.65%	24.2%	-3%
O=S1(=O)OCCOS(=O)(=O)C1(F)Br	-38.4%	-4.7%	-19.6%	-8%	-20.6%	-29.8%
N#CC(C(=O)O)C1(C(C#N)C(=O)O)CCN(Cc2ccccc2)CC1 (configuration not stated)	-9.9%	-5.1%	40.5%	-21.9%	-2.15%	-10.1%
COc1cc2c(c(O)c1OC)C(=O)[C@@H]1CCC(=O)N1C2c1ccccc1 (some centres not stated)	19.1%	2.7%	19.4%	13.1%	11.3%	-18.4%
COc1ccccc1N(CN1C(=O)CCC1C(=O)O)C(C)=O (configuration not stated)	9.2%	10.4%	-4%	7.25%	-9.1%	-37.9%
